In the supplement of paper PMC9492666 one finds relative cell viability data, which are given here for 36 molecules.

One test deals with HCC1937. Description: relative cell viability, compound + RSL3, vs DMSO (fraction of DMSO control); higher = less growth inhibition. Particulars: 72 h.
The subject of a further test is MDA-MB-231. Described as above. Particulars: 72 h.
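Also: breast cancer cell viability read out with the CCK-8 kit after co-treatment of each compound with the ferroptosis inducer RSL3.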

As for `C=C(C)[C@@H]1CC[C@]2(CO)CC[C@]3(C)[C@H](CC[C@@H]4[C@@]5(C)CC[C@H](O)C(C)(C)[C@@H]5CC[C@]43C)[C@@H]12` [Betulin] + COC(=O)c1ccc([C@H]2c3[nH]c4ccccc4c3C[C@H](C(=O)OC)N2C(=O)CCl)cc1 [RSL3], the values for the relative cell viability in the test with HCC1937 and with MDA-MB-231 were 0.619 and 0.453, respectively.
As to `O=c1c(-c2ccc(O)cc2)coc2cc(O)ccc12` [Daidzein] + COC(=O)c1ccc([C@H]2c3[nH]c4ccccc4c3C[C@H](C(=O)OC)N2C(=O)CCl)cc1 [RSL3], the relative cell viability with HCC1937 is 0.865; with MDA-MB-231, 0.608.
Consider `COCCNC(=O)Nc1ccc2nc(-c3cccs3)c(-c3cccs3)nc2c1` [Ac-CoA Synthase Inhibitor1] + COC(=O)c1ccc([C@H]2c3[nH]c4ccccc4c3C[C@H](C(=O)OC)N2C(=O)CCl)cc1 [RSL3], for which the relative cell viability came to 0.594 in the test with HCC1937 and 0.566 with MDA-MB-231.
On to `CN(C)c1cccc(-c2c3c(=O)n(-c4ccccc4Cl)[nH]c3cc(=O)n2C)c1` + COC(=O)c1ccc([C@H]2c3[nH]c4ccccc4c3C[C@H](C(=O)OC)N2C(=O)CCl)cc1 [RSL3], for which the results for the relative cell viability with HCC1937 and in the test with MDA-MB-231 were 0.433 and 0.579, respectively.
Regarding `N=C(N)NCCC(=O)O` [3-Guanidinopropionic Acid] + COC(=O)c1ccc([C@H]2c3[nH]c4ccccc4c3C[C@H](C(=O)OC)N2C(=O)CCl)cc1 [RSL3], the relative cell viability in the test on HCC1937 came to 0.509; in the test with MDA-MB-231, 0.659.
On to `CCOC(=O)N1c2ccc(C(F)(F)F)cc2[C@@H](N(Cc2cc(C(F)(F)F)cc(C(F)(F)F)c2)C(=O)OC)C[C@H]1CC` [Torcetrapib] + COC(=O)c1ccc([C@H]2c3[nH]c4ccccc4c3C[C@H](C(=O)OC)N2C(=O)CCl)cc1 [RSL3], for which the relative cell viability is 0.642 in the test with HCC1937 and 0.458 in the test with MDA-MB-231.
With `O=C(NC1CCN(CCCCC2(C(=O)NCC(F)(F)F)c3ccccc3-c3ccccc32)CC1)c1ccccc1-c1ccc(C(F)(F)F)cc1` [Lomitapide] + COC(=O)c1ccc([C@H]2c3[nH]c4ccccc4c3C[C@H](C(=O)OC)N2C(=O)CCl)cc1 [RSL3], the relative cell viability stood at 0.173 with HCC1937 and 0.391 in the test on MDA-MB-231.
Turning to `Cn1nc(C(=O)N(Cc2ccccc2)Cc2ccc(C(=O)O)cc2)c2c1-c1cc(Cl)ccc1OC2` [Nidufexor] + COC(=O)c1ccc([C@H]2c3[nH]c4ccccc4c3C[C@H](C(=O)OC)N2C(=O)CCl)cc1 [RSL3], the relative cell viability was 0.488 in the test on HCC1937 and 0.673 with MDA-MB-231.
Taken in the same sequence, the figures for `CC(=O)c1c(C)cc2cccc(O)c2c1O` [Nepodin] + COC(=O)c1ccc([C@H]2c3[nH]c4ccccc4c3C[C@H](C(=O)OC)N2C(=O)CCl)cc1 [RSL3] were 0.404 and 0.56.
Regarding `CCCCCCCCCCCCCCOc1ccc(C(=O)OCC(=O)N(C)CC(=O)OCC)o1` [Olumacostat Glasaretil] + COC(=O)c1ccc([C@H]2c3[nH]c4ccccc4c3C[C@H](C(=O)OC)N2C(=O)CCl)cc1 [RSL3], the relative cell viability was 0.281 in the test on HCC1937 and 0.278 with MDA-MB-231.
Regarding `O=S(=O)(c1ccccc1)N(CC(F)(F)F)c1ccc(C(O)(C(F)(F)F)C(F)(F)F)cc1` + COC(=O)c1ccc([C@H]2c3[nH]c4ccccc4c3C[C@H](C(=O)OC)N2C(=O)CCl)cc1 [RSL3], the relative cell viability was determined as 0.36 in the test with HCC1937 and 0.638 with MDA-MB-231.
For the molecule `CC(=O)O[C@H](CC=C(C)C)C1=CC(=O)c2c(O)ccc(O)c2C1=O` [Acetyl shikonin] + COC(=O)c1ccc([C@H]2c3[nH]c4ccccc4c3C[C@H](C(=O)OC)N2C(=O)CCl)cc1 [RSL3], the relative cell viability with HCC1937 is 0.665; with MDA-MB-231, 0.681.
Regarding `O=C(OC(C(F)(F)F)C(F)(F)F)N1CCN(Cc2ccc(C(F)(F)F)cc2N2CCCC2)CC1` + COC(=O)c1ccc([C@H]2c3[nH]c4ccccc4c3C[C@H](C(=O)OC)N2C(=O)CCl)cc1 [RSL3], the relative cell viability amounted to 0.928 with HCC1937 and 0.613 with MDA-MB-231.
In the case of `CC(C)c1cc(C(C)C)c(CC(=O)NS(=O)(=O)Oc2c(C(C)C)cccc2C(C)C)c(C(C)C)c1` [Avasimibe] + COC(=O)c1ccc([C@H]2c3[nH]c4ccccc4c3C[C@H](C(=O)OC)N2C(=O)CCl)cc1 [RSL3], the relative cell viability in the test with HCC1937 is 0.322; in the test with MDA-MB-231, 0.511.
`COc1ccc(-c2c[nH]c3nccc(-c4ccsc4)c23)c(OC)c1` + COC(=O)c1ccc([C@H]2c3[nH]c4ccccc4c3C[C@H](C(=O)OC)N2C(=O)CCl)cc1 [RSL3]: the relative cell viability with HCC1937 amounted to 0.403; with MDA-MB-231, 0.665.
`O=C(Nc1cccnn1)N1CCC(=Cc2cccc(Oc3ccc(C(F)(F)F)cn3)c2)CC1` + COC(=O)c1ccc([C@H]2c3[nH]c4ccccc4c3C[C@H](C(=O)OC)N2C(=O)CCl)cc1 [RSL3]: the values for the relative cell viability in the test with HCC1937 and in the test with MDA-MB-231 were 0.686 and 0.601, respectively.
On to `Cc1c(C(=O)NN2CCCCC2)nn(-c2ccc(Cl)cc2Cl)c1-c1ccc(Cl)cc1` [Rimonabant] + COC(=O)c1ccc([C@H]2c3[nH]c4ccccc4c3C[C@H](C(=O)OC)N2C(=O)CCl)cc1 [RSL3], for which the relative cell viability with HCC1937 stood at 0.649; with MDA-MB-231, 0.216.
Turning to `Cc1c(C)c2c(c(C)c1O)CCC(C)(COc1ccc(CC3SC(=O)NC3=O)cc1)O2` (configuration not stated) [Troglitazone] + COC(=O)c1ccc([C@H]2c3[nH]c4ccccc4c3C[C@H](C(=O)OC)N2C(=O)CCl)cc1 [RSL3], the relative cell viability with HCC1937 is 0.431; in the test with MDA-MB-231, 0.686.
The matching figures for `O=C(Nc1ccc(C(O)(C(F)(F)F)C(F)(F)F)cc1)c1ccccc1Cl` + COC(=O)c1ccc([C@H]2c3[nH]c4ccccc4c3C[C@H](C(=O)OC)N2C(=O)CCl)cc1 [RSL3]: 0.489 and 0.616.
As to `CC(C)c1c(C(=O)Nc2ccccc2)c(-c2ccccc2)c(-c2ccc(F)cc2)n1CC[C@@H](O)C[C@@H](O)CC(=O)O` [Atorvastatin Calcium] + COC(=O)c1ccc([C@H]2c3[nH]c4ccccc4c3C[C@H](C(=O)OC)N2C(=O)CCl)cc1 [RSL3], the results for the relative cell viability in the test on HCC1937 and with MDA-MB-231 were 0.571 and 0.385, respectively.
The matching figures for `CC1CC(OC(=O)C(O)c2ccccc2)CC(C)(C)C1` (configuration not stated) [Cyclandelate] + COC(=O)c1ccc([C@H]2c3[nH]c4ccccc4c3C[C@H](C(=O)OC)N2C(=O)CCl)cc1 [RSL3]: 0.808 and 0.638.
With `COC(=O)N(CC(=O)O)Cc1cccc(OCc2nc(-c3ccc(Cl)cc3)oc2C)c1` + COC(=O)c1ccc([C@H]2c3[nH]c4ccccc4c3C[C@H](C(=O)OC)N2C(=O)CCl)cc1 [RSL3], the relative cell viability was 0.538 in the test on HCC1937 and 0.709 with MDA-MB-231.
Consider `COc1c(/C=C/C(=O)c2ccc(O)cc2)ccc(O)c1CC=C(C)C` + COC(=O)c1ccc([C@H]2c3[nH]c4ccccc4c3C[C@H](C(=O)OC)N2C(=O)CCl)cc1 [RSL3], for which the relative cell viability in the test with HCC1937 was 0.579; with MDA-MB-231 it was 0.585.
Take `CCCCCC=CC(=O)CCc1ccc(O)c(OC)c1` [6-Shogaol] + COC(=O)c1ccc([C@H]2c3[nH]c4ccccc4c3C[C@H](C(=O)OC)N2C(=O)CCl)cc1 [RSL3]: the values for the relative cell viability with HCC1937 and in the test on MDA-MB-231 were 0.608 and 0.64, respectively.
As to `COc1ccc(N(C(=O)Nc2c(C)cccc2C)c2cc(Nc3ccc(N4CCN(C)CC4)cc3)ncn2)c(OC)c1` + COC(=O)c1ccc([C@H]2c3[nH]c4ccccc4c3C[C@H](C(=O)OC)N2C(=O)CCl)cc1 [RSL3], the values for the relative cell viability with HCC1937 and with MDA-MB-231 were 0.624 and 0.576, respectively.
As to `CCCCCCCCCCC#CC#CCCCCCCCCC(=O)O` [10,12-Tricosadiynoic acid] + COC(=O)c1ccc([C@H]2c3[nH]c4ccccc4c3C[C@H](C(=O)OC)N2C(=O)CCl)cc1 [RSL3], the relative cell viability with HCC1937 came to 0.4; in the test on MDA-MB-231, 0.634.
For the molecule `Cc1nc2ccc(C(=O)N3CCC4(CC3)CC(=O)c3c(cnn3C(C)C)C4)cc2[nH]1` + COC(=O)c1ccc([C@H]2c3[nH]c4ccccc4c3C[C@H](C(=O)OC)N2C(=O)CCl)cc1 [RSL3], the relative cell viability stood at 0.402 in the test on HCC1937 and 0.591 with MDA-MB-231.
Consider `COc1cccc(-n2c(=O)[nH]c3cc(Cl)n(-c4ccc(-c5cccc(OC)c5O)cc4)c3c2=O)c1` + COC(=O)c1ccc([C@H]2c3[nH]c4ccccc4c3C[C@H](C(=O)OC)N2C(=O)CCl)cc1 [RSL3], for which the relative cell viability amounted to 0.395 with HCC1937 and 0.572 in the test with MDA-MB-231.
As for `CC(C)(O)[C@@H]1Cc2cc3ccc(=O)oc3cc2O1` [marmesin] + COC(=O)c1ccc([C@H]2c3[nH]c4ccccc4c3C[C@H](C(=O)OC)N2C(=O)CCl)cc1 [RSL3], the relative cell viability in the test with HCC1937 was determined as 0.412; with MDA-MB-231 it was 0.59.
Regarding `Cc1cc(C)c(S(=O)(=O)N(CCc2cccc(Br)c2)Cc2ccc(-c3cccc(S(C)(=O)=O)c3)cc2)c(C)c1` + COC(=O)c1ccc([C@H]2c3[nH]c4ccccc4c3C[C@H](C(=O)OC)N2C(=O)CCl)cc1 [RSL3], the relative cell viability was 0.636 in the test on HCC1937 and 0.475 in the test on MDA-MB-231.
Taken in the same sequence, the figures for `O=c1c(O[C@@H]2O[C@H](CO)[C@@H](O)[C@H](O)[C@H]2O)c(-c2ccc(O)cc2)oc2cc(O)cc(O)c12` [Astragalin] + COC(=O)c1ccc([C@H]2c3[nH]c4ccccc4c3C[C@H](C(=O)OC)N2C(=O)CCl)cc1 [RSL3] were 0.586 and 0.645.
Taken in the same sequence, the figures for `O=C(O)Cc1cccc(OCCCN(Cc2cccc(C(F)(F)F)c2Cl)CC(c2ccccc2)c2ccccc2)c1` + COC(=O)c1ccc([C@H]2c3[nH]c4ccccc4c3C[C@H](C(=O)OC)N2C(=O)CCl)cc1 [RSL3] were 0.418 and 0.686.
Turning to `CC(C)(Oc1ccc(C(=O)c2ccc(Cl)cc2)cc1)C(=O)O` [Fenofibric acid] + COC(=O)c1ccc([C@H]2c3[nH]c4ccccc4c3C[C@H](C(=O)OC)N2C(=O)CCl)cc1 [RSL3], the relative cell viability with HCC1937 turned out to be 0.536; in the test with MDA-MB-231, 0.535.
Taken in the same sequence, the figures for `Cc1c(C(=O)NN2CCOCC2)nn(-c2ccc(Cl)cc2Cl)c1-c1ccc(I)cc1` + COC(=O)c1ccc([C@H]2c3[nH]c4ccccc4c3C[C@H](C(=O)OC)N2C(=O)CCl)cc1 [RSL3] were 0.0566 and 0.297.
For the molecule `O=C(Nc1ccc(C(O)(C(F)(F)F)C(F)(F)F)cc1)c1ccc(C(F)(F)F)cc1` + COC(=O)c1ccc([C@H]2c3[nH]c4ccccc4c3C[C@H](C(=O)OC)N2C(=O)CCl)cc1 [RSL3], the relative cell viability in the test with HCC1937 worked out at 0.264; with MDA-MB-231 it was 0.255.
`COc1ccc(CN2CCC(c3ccc4nc(C(=O)N5CCN(Cc6ccc(C(F)(F)F)cc6)CC5)[nH]c4c3)CC2)cn1` + COC(=O)c1ccc([C@H]2c3[nH]c4ccccc4c3C[C@H](C(=O)OC)N2C(=O)CCl)cc1 [RSL3]: the relative cell viability in the test on HCC1937 was 0.351; with MDA-MB-231, 0.562.
